In PubChem BioAssay (EPA / NIEHS) one finds outcome and AC50 data, which are given here for 22 compounds.

The nature of assay [1]: ATG_XTT_Cytotoxicity: Cytotoxicity Assessment in the Attagene TRANS-FACTORIAL HepG2 Assay (AID 2283584).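 For AC50: cells exposed to compound for 24 h before reading; active means loss of viability signal versus DMSO baseline.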 Summed up:
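Viability endpoint from XTT after 24 h chemical exposure of reporter-transfected human HepG2 liver cells; signal loss fitted relative to DMSO negative control.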

Assay [2] in a line: LTEA_HepaRG_LDH_cytotoxicity: Cytotoxicity Assessment in the Life Technologies and Expression Analysis (LTEA) Assay (AID 2283563).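 For AC50: LDH activity released into spent culture medium as a marker of cell death.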 The gist of the method:
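LDH release into culture medium read after 48 h chemical treatment of HepaRG cells. Duplicate wells, eight-point half-log series topping at 100 uM, 0.5% DMSO vehicle and baseline.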

Assay [3] in a line: TOX21_p53_BLA_p2_viability: Viability Assessment in the Tox21 HCT-116 p53 Agonism Beta-lactamase Assay, Phase 2 (AID 2283591).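 Note: compound exposure lasted 16 h at 37 °C; actives lower the ATP signal meaning cytotoxicity.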 Summed up: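 HCT-116 p53-bla cells (4000/well) rested 5 h at 37C, then received compounds in DMSO (217-fold dilution) for 16 h at 37C, 5% CO2. After the CCF4 read, CellTiter-Glo was added; ATP luminescence was read after 30 min at room temperature.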

The target in assay [4] is Cellular tumor antigen p53 (Homo sapiens) (UniProt P04637). Put plainly: TOX21_p53_BLA_p2_ratio: Tox21 HCT-116 p53 Agonism Beta-lactamase Assay, Ratio, Phase 2 (AID 2283592). The gist of the method: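 Read-out is the blue/green (460/530 nm, 405 nm excitation) ratio after 2 h CCF4-AM loading, fitted as gain versus DMSO. Compounds, pinned at 217-fold dilution from DMSO stocks, stayed 16 h on HCT-116 beta-lactamase reporter cells seeded 5 h earlier.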

The target is the same in assay [5]. Put plainly: TOX21_p53_BLA_p3_ratio: Tox21 HCT-116 p53 Agonism Beta-lactamase Assay, Ratio, Phase 3 (AID 2283596). Summed up: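 Cells were seeded at 4000/well, rested 5 h at 37C, then dosed with DMSO compound solutions (217-fold dilution) for 16 h. CCF4-AM substrate was loaded for 2 h at room temperature, and the 460/530 nm emission ratio was fitted for gain of signal versus DMSO.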

The nature of assay [6]: TOX21_p53_BLA_p4_viability: Viability Assessment in the Tox21 HCT-116 p53 Agonism Beta-lactamase Assay, Phase 4 (AID 2283597).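 Note: hits lower the luminescence signal meaning cytotoxicity.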 The gist of the method:
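Cytotoxicity as reduced cellular ATP (CellTiter-Glo luminescence, 30 min room temperature), measured in the same wells following the CCF4 FRET p53 reading. Human HCT-116 cells received compounds in DMSO (217-fold dilution) for 16 h.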

In assay [7] the target is Cellular tumor antigen p53 (Homo sapiens) (UniProt P04637). Put plainly: TOX21_p53_BLA_p5_ratio: Tox21 HCT-116 p53 Agonism Beta-lactamase Assay, Ratio, Phase 5 (AID 2283599). The gist of the method:
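HCT-116 cells carrying a p53-inducible beta-lactamase reporter were seeded at 4000 cells/well and dosed after 5 h with compound in DMSO (217-fold dilution). After 16 h at 37C, CCF4-AM substrate was added for 2 h, and the 460/530 nm emission ratio was scored as gain-of-signal versus DMSO.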

Assay [8] in a line: TOX21_p53_BLA_p5_viability: Viability Assessment in the Tox21 HCT-116 p53 Agonism Beta-lactamase Assay, Phase 5 (AID 2283600). The gist of the method: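 Viability came from CellTiter-Glo ATP luminescence, read after 30 min at room temperature. Before this, HCT-116 p53-bla cells (4000/well) had 16 hours of compound exposure at 37C, with DMSO stocks diluted 217-fold on transfer.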

Assay [9] deals with Cellular tumor antigen p53 (Homo sapiens) (UniProt P04637). Nature of the assay: TOX21_p53_BLA_p4_ratio: Tox21 HCT-116 p53 Agonism Beta-lactamase Assay, Ratio, Phase 4 (AID 2283601). Summed up:
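HCT116 cells carrying an inducible beta-lactamase reporter were plated at 4000 cells/well, rested 5 h, then exposed to compounds in DMSO (217-fold dilution) for 16 h at 37C. CCF4-AM substrate was loaded 2 h at room temperature; 460/530 nm emission ratio scored gain-of-signal versus DMSO.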

A short description of assay [10]: Tanguay_ZF_120hpf_MORT_legacy: (Legacy) Oregon State University Tanguay Lab 120 Hour Post-fertilization zebrafish Assay for Mortality (AID 2283633). The gist of the method: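 Static waterborne exposure from 6 to 120 hpf at 28C of single dechorionated wild-type (5D) embryos per well, 0.64% DMSO final. Death recorded present/absent by brightfield at 24 and 120 hpf.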

Assay [11] in a line: Tanguay_ZF_120hpf_YSE_legacy: (Legacy) Oregon State University Tanguay Lab 120 Hour Post-fertilization zebrafish Assay for Yolk Sac Edema (AID 2283634).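 For AC50: actives raise the incidence of yolk sac edema above the DMSO baseline.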 The gist of the method: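 Presence or absence of yolk sac edema was recorded at 120 hpf in surviving larvae. These were wild-type Tropical 5D embryos, chorion removed at 4 hpf, held in static exposure at 28C from 6 hpf with 0.64% DMSO vehicle.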

Assay [12] in a line: Tanguay_ZF_120hpf_AXIS_legacy: (Legacy) Oregon State University Tanguay Lab 120 Hour Post-fertilization zebrafish Assay for Body Axis Malformation (AID 2283635).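 For AC50: potency for an increased fraction of larvae scored with body axis malformation.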 Summed up: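 Binary scoring of axis defects at 120 hpf under brightfield, fitted positive versus DMSO. Tropical 5D embryos, chorion removed by pronase at 4 hpf, were singly exposed in sealed, dark plates at 28C from 6 hpf; DMSO 0.64% final.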

Assay [13] in a line: Tanguay_ZF_120hpf_EYE_legacy: (Legacy) Oregon State University Tanguay Lab 120 Hour Post-fertilization zebrafish Assay for Eye Malformation (AID 2283636).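 Note: binary presence or absence of eye malformation scored by brightfield in 120 hpf larvae.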 The gist of the method:
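Static waterborne exposure of dechorionated zebrafish embryos (strain Tropical 5D), 6 to 120 hpf, sealed plates at 28C, 0.64% DMSO vehicle. Eye malformation is scored as a binary endpoint, with gain of signal analysed relative to DMSO.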

Assay [14] is described as follows: Tanguay_ZF_120hpf_SNOU_legacy: (Legacy) Oregon State University Tanguay Lab 120 Hour Post-fertilization zebrafish Assay for Snout Malformation (AID 2283637). The gist of the method: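 Dechorionated zebrafish, individually housed from 6 hpf in covered, sealed wells at 28C with 0.64% DMSO vehicle, were examined at 120 hpf for snout malformation. Responses were binary and analysed positive-direction relative to DMSO.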

Assay [15] in a line: Tanguay_ZF_120hpf_PE_legacy: (Legacy) Oregon State University Tanguay Lab 120 Hour Post-fertilization zebrafish Assay for Pericardial Edema (AID 2283640).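 For AC50: potency for increased incidence of pericardial edema versus DMSO baseline.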 Summed up: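 Scoring was binary, by brightfield microscopy at 120 hpf, and skipped where mortality occurred. Wild-type embryos were kept under sealed, foil-covered static exposure at 28C in 0.64% (vol/vol) DMSO.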
Assay [16] in a line: Tanguay_ZF_120hpf_SOMI_legacy: (Legacy) Oregon State University Tanguay Lab 120 Hour Post-fertilization zebrafish Assay for Somite Malformation (AID 2283647). Summed up: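 Binary somite-defect scoring at 120 hpf, omitted for embryos that died, in wild-type (Tropical 5D) zebrafish with chorion removed by pronase at 4 hpf; static exposure began 6 hpf, single embryos per well, 28C, 0.64% DMSO; fitted positive versus DMSO.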

Assay [17] can be described thus: Tanguay_ZF_120hpf_JAW_legacy: (Legacy) Oregon State University Tanguay Lab 120 Hour Post-fertilization zebrafish Assay for Jaw Malformation (AID 2283638).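 For AC50: active means more embryos with jaw malformation than DMSO controls.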 The gist of the method: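 Binary jaw-malformation call at 120 hpf by brightfield microscopy. Embryos (Tropical 5D strain, chorion removed at 4 hpf) were dosed statically at 6 hpf, one per well, at 28C with 0.64% DMSO. Embryos that died were not scored.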

The nature of assay [18]: Tanguay_ZF_120hpf_OTIC_legacy: (Legacy) Oregon State University Tanguay Lab 120 Hour Post-fertilization zebrafish Assay for Otic Vesicle Malformation (AID 2283639). Summed up:
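Brightfield scoring at 120 hpf, binary present/absent; DMSO negative control, 5uM trimethyltin chloride positive control. Static exposure at 28C, final DMSO 0.64% (vol/vol). Dead embryos not scored for malformation.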

Assay [19] is described as follows: Tanguay_ZF_120hpf_BRAI_legacy: (Legacy) Oregon State University Tanguay Lab 120 Hour Post-fertilization zebrafish Assay for Brain Malformation (AID 2283641). Summed up:
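Binary brightfield scoring of brain malformation at 120 hpf in Tropical 5D larvae held under static exposure at 28C (0.64% v/v DMSO), non-mortality endpoints skipped if dead. Positive control: 5uM trimethyltin chloride; fit versus DMSO.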

“And” between values parts separate entries of the source, which are not always exact repeats. Equal values may be shown once. Inconclusive results are not listed. Some structures have more than one record in an assay (separate samples or runs), and their calls can disagree. The source made the active and inactive calls. Rule for the calls: active = hit-call score of the fitted dose curve at least 0.9, where 1 is the maximum; inconclusive = response in the unintended direction; inactive = score below 0.9.

Chain of Cellular tumor antigen p53 (Homo sapiens) (P04637 whole entry, looked up): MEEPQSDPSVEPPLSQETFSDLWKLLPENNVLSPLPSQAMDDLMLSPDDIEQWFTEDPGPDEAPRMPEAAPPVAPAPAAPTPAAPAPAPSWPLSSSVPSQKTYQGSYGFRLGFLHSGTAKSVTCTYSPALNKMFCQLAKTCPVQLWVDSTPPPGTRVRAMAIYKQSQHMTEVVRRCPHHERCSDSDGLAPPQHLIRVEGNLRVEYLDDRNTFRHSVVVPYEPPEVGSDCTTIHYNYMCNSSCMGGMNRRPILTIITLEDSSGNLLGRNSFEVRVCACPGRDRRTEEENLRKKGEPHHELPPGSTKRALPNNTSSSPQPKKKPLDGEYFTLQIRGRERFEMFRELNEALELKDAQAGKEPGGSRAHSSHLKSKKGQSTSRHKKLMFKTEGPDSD

For `c1ccc2c(c1)-c1ccc3ccc4cccc5cc-2c1c3c45`, in [1], the result was inactive.
On the same count and under the same terms, in the case of `CC(=O)c1ccc(C)cc1` it was “inactive”; in that of `CCC(=O)OC/C=C(\C)CCC=C(C)C`, “inactive”; in that of `O=c1cc[nH]cc1`, “inactive”.
In the case of `CC(O)CN` (stereo unspecified), the compound was called inactive in assay [1].
On the same count and under the same terms, in the case of `C[N+](C)(C)CCO` it was “inactive”; in that of `C=C1CC[C@H]2O[C@]2(C)CC[C@@H]2[C@@H]1CC2(C)C`, “inactive”.
Same read-out and setting: in the case of `c1ccc(Sc2ccccc2)cc1` it was “inactive”; in that of `CCCCCCCCCCCCOC(C)=O`, “inactive”.
The same measure, in the same setting: then `CCCCOCC(C)OCC(C)O` (stereo unspecified), with “inactive”.
The term AC50 denotes the concentration giving half of the maximal activity seen. Consider `O=C(c1ccc(OCCN2CCCCC2)cc1)c1c(-c2ccc(O)cc2)sc2cc(O)ccc12`, for which the AC50 in assay [2] is 77.4 µM (active); in [1], 28.3 µM (active) and 28.6 µM (active) and 34.3 µM (active); in [3], 84.9 µM (active) and 71.8 µM (active) and 42.8 µM (active); in assay [4] it was 68.6 µM (active) and 62.8 µM (active) and 36.4 µM (active); in [5], 74.5 µM (active) and 71.4 µM (active) and 26.1 µM (active); in assay [6] it was 68.2 µM (active) and 68.5 µM (active) and 25.1 µM (active). Also, the AC50 was 72.8 µM (active) and 81.5 µM (active) and 36.2 µM (active) in [7]; 77.6 µM (active) and 87.9 µM (active) and 41.9 µM (active) in assay [8]; 69.6 µM (active) and 69.3 µM (active) and 36.5 µM (active) in assay [9]. The outcome in [1], in assay [10], in assay [11], in [12], in assay [13] and in [14] was inactive. Further, the compound was classed as inactive in assay [15] and in assay [16].
Consider `C#C[C@]1(O)CC[C@H]2[C@@H]3CCc4cc(O)ccc4[C@H]3CC[C@@]21C`, for which the compound was called inactive in [2], in [1], in assay [3], in [6], in assay [10] and in assay [11]. Besides, the call in assay [13], in assay [14], in assay [17], in assay [18], in assay [15] and in assay [19] was inactive. Further, in assay [16], the compound was classed as inactive. Besides, the AC50 in [4] was 9 µM (active) and 6.58 µM (active) and 7.36 µM (active); in assay [5] it was 15.2 µM (active) and 16.2 µM (active); in [7], 11.7 µM (active) and 13.9 µM (active) and 7.67 µM (active); in assay [9], 6.65 µM (active) and 13.5 µM (active) and 8.18 µM (active).
Turning to `Cc1ccccc1S`, the outcome in assay [1] was inactive.
The same measure, in the same setting: in the case of `CCCC1CCC(=O)CC1` it was “inactive”.
On the same count and under the same terms, then `CCO[Si](CCC#N)(OCC)OCC`, with “inactive”; and `NNC(=O)OCc1ccccc1`, with “inactive”; and `O=C1CCCCCCCCCCCC(=O)OCCO1`, with “inactive”.
Same read-out and setting: in the case of `CC(C)(C)c1cc(CCC(=O)OCCSCCOC(=O)CCc2cc(C(C)(C)C)c(O)c(C(C)(C)C)c2)cc(C(C)(C)C)c1O` it was “inactive”; in that of `CCCOC(=O)CC`, “inactive”.
As to `CC=CC(=O)C1=C(C)C=CCC1(C)C`, the compound was called inactive in assay [1].
The same measure, in the same setting: in the case of `C1CCCNCC1` it was “inactive”.
In the case of `COC(=O)c1ccc(C(=O)OC)cc1`, the compound was called inactive in assay [2], in assay [1], in assay [3], in [5], in assay [6] and in assay [7]. Further, the result in assay [8], in assay [9], in [10], in [18] and in assay [16] was inactive. The AC50 in assay [11] was 37 µM (active); in assay [12] it was 21.1 µM (active); in assay [13], 34 µM (active); in assay [14], 30.2 µM (active); in assay [17] it was 32.7 µM (active); in [15], 28.9 µM (active). In [19], the AC50 is 44.4 µM (active).
